Measurements as given in PubChem BioAssay.
Values joined by “and” are separate entries in the source; they are usually repeats but may differ in a detail not shown here. Identical values can stand only once. Inconclusive results are not listed. Active and inactive are the calls of the source.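 How the source made its calls, unless noted: active means normalized viability below 100% at a tested concentration; inactive means the rest.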

Experiments:
[1] = Wnt pathway potentiators raising nuclear beta-catenin – imaging, WNT3A-conditioned medium, mouse C2C12, NPC library, primary screen (AID 1117326; in the data active means nuclear beta-catenin stimulation mostly above about 4.2%, no sharp cut-off; inactive means mostly below about 10%); conditions: stronger effect = higher value
[2] = stimulators of insulin release from INS-1E, primary screen, cell-based, 5 mM glucose, NPC library (AID 1117329;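 active means compound raises insulin release from rat beta cells at 5 mM glucose, no numeric limit stated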); conditions: rat INS-1E insulin secretion, at 10 µM, stronger effect = higher value
[3] = growth inhibition of GSK3B-pretreated HCT116 cells – cell-based, CellTiter-Glo, 0.2 to 20 µM (AID 1117336;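 active means compounds lowering colon cancer cell viability after pretreatment blocking the GSK3B kinase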); conditions: HCT116 viability after GSK3B inhibitor, at 20 µM, stronger effect = higher value
[4] = inhibition of endothelial tube formation, primary screen, imaging, VEGF stimulated, CD31 staining, tube area, NPC library (AID 1117340;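 active means compound that reduces growth-factor-driven endothelial tube area in a mixed cell culture, no cutoff stated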); conditions: VEGF-stimulated ADSC/ECFC co-culture, at 10 µM, stronger effect = higher value
[5] = GLP1 release stimulators, primary, NCI-H716, NPC library (AID 1117341;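 active means compound raises GLP1 secretion from the human gut endocrine cells, with no numeric limit stated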); conditions: NCI-H716 cells, at 10 µM, stronger effect = higher value
[6] = HCT116 colon cancer cell growth inhibition, primary screen, CellTiter-Glo luminescence, NPC library (AID 1117342;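 active means compounds that lower survival of HCT116 colon cancer cells in the luminescence readout, no numeric limit stated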); conditions: at 20 µM (top of the series)
[7] = reduced SW480 viability measured with CellTiter-Glo, NPC library, primary (AID 1117343;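 active means compounds that lower viability of the colon cancer cells in the luminescence readout, with no numeric limit stated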); conditions: CellTiter-Glo luminescence; at 20 µM (top of the series) unless noted
[8] = NPC library primary testing for decreased DLD-1 cell viability via CellTiter-Glo (AID 1117346;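 active means compounds that lower survival of DLD-1 colon cancer cells in the luminescence readout, no cutoff given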); conditions: DLD-1 viability, CellTiter-Glo luminescence; at 20 µM (top of the series)
[9] = viability loss in pontine glioma line – cell-based, JHH-DIPG-1, MIPE4.0, CellTiter-Glo, qHTS, dose response (AID 1347062; cut-off not given, nearly all actives have AC50 up to about 27 µM;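 further: cells exposed to compound for two days before readout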); conditions: JHH-DIPG-1 viability, CellTiter-Glo ATP luminescence
[10] = viability loss in pontine glioma line – cell-based, SU-DIPG-IV, MIPE4.0, CellTiter-Glo, qHTS, dose response (AID 1347063; cut-off not given, nearly all actives have AC50 up to about 30 µM;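 further: compound exposure lasted 48 hours before the viability readout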); conditions: CellTiter-Glo ATP luminescence
[11] = growth inhibition of DIPG cells – cell-based, MIPE4.0 library, CellTiter-Glo luminescence, qHTS (AID 1347066; cut-off not given, nearly all actives have AC50 up to about 30 µM;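 further: cells exposed to compound for 48 hours before readout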); conditions: SU-DIPG-VI viability, CellTiter-Glo ATP luminescence
[12] = growth inhibition of DIPG cells – cell-based, MIPE5.0 library, qHTS (AID 1347068; cut-off not given, nearly all actives have IC50 up to about 30 µM); conditions: SU-DIPG-XXV viability
[13] = P. berghei load reduction in hepatocytes – cell-based, HepG2, luciferase luminescence, HepG2 viability, primary screen (AID 624349; in the data active means parasite load remaining mostly below about 12%, no sharp cut-off; inactive means mostly above about 10%;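 further: 100% = mean of DMSO negative control wells on the same plate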); conditions: P. berghei liver stage in HepG2, luciferase luminescence, concentration not given here; parasite load remaining: stronger effect = lower value; viability: measured here: HepG2 viability without parasites
[14] = viability loss in pontine glioma line – cell-based, SU-DIPG-XXV, MIPE5.0, CellTiter-Glo, qHTS, dose response (AID 1347065; cut-off not given, nearly all actives have AC50 up to about 26 µM;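 further: cells exposed to compound for 48 hours before ATP readout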); conditions: CellTiter-Glo ATP luminescence
[15] = viability loss with induced miR-34 in A549 – imaging, A549 dox-inducible miR-34, nuclei and caspase counts, primary screen (AID 1347080;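 active means compounds whose cell count with miR-34 switched on is under 0.7 times the count with it off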); conditions: A549 miR-34 inducible, Hoechst nuclei count, 48 h
[16] = MELAS cybrid and Rieske KO viability enhancers – cell-based, MELAS cybrids, Rieske KO mouse fibroblasts, CellTiter-Glo, primary screen (AID 1508586;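 active means mean z-score across replicates of 1.96 or higher in either the MELAS or the Rieske mutant cell line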;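 further: z relative to plate mean and SD of compound and empty wells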); conditions: low glucose
[17] = drug combination growth inhibition, ovarian cancer – cell-based, oncology-focused library, rucaparib conditional, profiling panel (AID 1508598); conditions: patient-derived ovarian cancer cells, CellTiter-Glo viability, 144 h, stronger effect = lower value
[18] = galactose survival enhancers in mitochondrial complex I cybrids – cell-based, galactose medium, ATP luminescence, primary screen (AID 1645843;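 active means z-score of at least 1.8 in each of two replicates, scored against plate mean and spread of sample wells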;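 further: positive z means more ATP and so rescue of galactose-driven cybrid death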); conditions: complex I mutant cybrid cells, 72 h, stronger effect = higher value
[19] = stronger effect = lower value, cell number ratio, induced over uninduced
[20] = measured here: relative caspase fold change +Dox/-Dox
[21] = measured here: total cells with miR-34 induction, stronger effect = lower value
[22] = measured here: total cells without miR-34 induction

CCCCCCOC(=O)NC(=N)c1ccc(NCc2nc3cc(C(=O)N(CCC(=O)OCC)c4ccccn4)ccc3n2C)cc1
nuclear beta-catenin stimulation ([1]; at 10 µM): 2.7% (inactive) | nuclear beta-catenin stimulation ([1]; stimulation, at 2 µM): 2.3% | insulin secretion stimulation [2]: 0.9% (inactive) | viability decrease [3]: 78.3% (active) | tube area decrease [4]: -1.4% (inactive) | GLP1 secretion stimulation [5]: -2.6% (inactive) | inhibition of viability [6]: 118% (active) | viability decrease (inhibition) [7]: 155% (active) | viability decrease (inhibition) [8]: 102% (active) | AC50 [9]: 26.4 µM (active) | outcome [10]: inactive | AC50 [11]: 26.4 µM (active) | outcome [12]: inactive

C#Cc1cccc(Nc2ncnc3cc(OCCOC)c(OCCOC)cc23)c1
parasite load remaining [13]: 380% (inactive) | viability [13]: 168% | nuclear beta-catenin stimulation ([1]; at 10 µM): 1.3% (inactive) | nuclear beta-catenin stimulation ([1]; stimulation, at 2 µM): -0.8% | insulin secretion stimulation [2]: 1.8% (inactive) | viability decrease [3]: 72.1% (active) | tube area decrease [4]: -49.7% (inactive) | GLP1 secretion stimulation [5]: 1.7% (inactive) | inhibition of viability [6]: 59.4% (active) | viability decrease (inhibition) [7]: 34.2% (inactive) | viability decrease (inhibition) [8]: 83.4% (active) | AC50 [9]: 7.43 µM (active) | AC50 [10]: 7.43 µM (active) | AC50 [14]: 7.42 µM (active) | fold change [15, 19]: 0.807 (inactive) | fold change [15, 20]: 1.12 | cell count [15, 21]: 4550 | cell count [15, 22]: 5640 | z-score ([16]; MELAS cybrid survival, CellTiter-Glo 48 h, stronger effect = higher value): 2.01 (active) and 0.197 | z-score ([16]; Rieske KO mouse fibroblast survival, CellTiter-Glo 72 h): -0.563 and 2.07 | viability ([17]; at 0.000305 µM, OCI-C5x cells, with rucaparib 10 µM, 100% = cells with rucaparib alone): 108% (inactive) | viability ([17]; at 0.000305 µM, OCI-C5x cells, without rucaparib): 109% (inactive) | viability ([17]; at 0.000305 µM, OCI-P5x cells, with rucaparib 20 µM, 100% = cells with rucaparib alone): 121% (inactive) | viability ([17]; at 0.000305 µM, OCI-P5x cells, without rucaparib): 93.6% (active) | viability ([17]; at 0.00122 µM, OCI-C5x cells, with rucaparib 10 µM, 100% = cells with rucaparib alone): 105% (inactive) | viability ([17]; at 0.00122 µM, OCI-C5x cells, without rucaparib): 109% (inactive) | viability ([17]; at 0.00122 µM, OCI-P5x cells, with rucaparib 20 µM, 100% = cells with rucaparib alone): 142% (inactive) | viability ([17]; at 0.00122 µM, OCI-P5x cells, without rucaparib): 96.4% (active) | viability ([17]; at 0.00488 µM, OCI-C5x cells, with rucaparib 10 µM, 100% = cells with rucaparib alone): 109% (inactive) | viability ([17]; at 0.00488 µM, OCI-C5x cells, without rucaparib): 104% (inactive) | viability ([17]; at 0.00488 µM, OCI-P5x cells, with rucaparib 20 µM, 100% = cells with rucaparib alone): 111% (inactive) | viability ([17]; at 0.00488 µM, OCI-P5x cells, without rucaparib): 101% (inactive) | viability ([17]; at 0.0195 µM, OCI-C5x cells, with rucaparib 10 µM, 100% = cells with rucaparib alone): 105% (inactive) | viability ([17]; at 0.0195 µM, OCI-C5x cells, without rucaparib): 101% (inactive) | viability ([17]; at 0.0195 µM, OCI-P5x cells, with rucaparib 20 µM, 100% = cells with rucaparib alone): 122% (inactive) | viability ([17]; at 0.0195 µM, OCI-P5x cells, without rucaparib): 97.9% (active) | viability ([17]; at 0.0781 µM, OCI-C5x cells, with rucaparib 10 µM, 100% = cells with rucaparib alone): 102% (inactive) | viability ([17]; at 0.0781 µM, OCI-C5x cells, without rucaparib): 106% (inactive) | viability ([17]; at 0.0781 µM, OCI-P5x cells, with rucaparib 20 µM, 100% = cells with rucaparib alone): 135% (inactive) | viability ([17]; at 0.0781 µM, OCI-P5x cells, without rucaparib): 99% (active) | viability ([17]; at 0.313 µM, OCI-C5x cells, with rucaparib 10 µM, 100% = cells with rucaparib alone): 101% (inactive) | viability ([17]; at 0.313 µM, OCI-C5x cells, without rucaparib): 104% (inactive) | viability ([17]; at 0.313 µM, OCI-P5x cells, with rucaparib 20 µM, 100% = cells with rucaparib alone): 109% (inactive) | viability ([17]; at 0.313 µM, OCI-P5x cells, without rucaparib): 91.2% (active) | viability ([17]; at 1.25 µM, OCI-C5x cells, with rucaparib 10 µM, 100% = cells with rucaparib alone): 76% (active) | viability ([17]; at 1.25 µM, OCI-C5x cells, without rucaparib): 91.8% (active) | viability ([17]; at 1.25 µM, OCI-P5x cells, with rucaparib 20 µM, 100% = cells with rucaparib alone): 101% (inactive) | viability ([17]; at 1.25 µM, OCI-P5x cells, without rucaparib): 83% (active) | viability ([17]; at 5 µM, OCI-C5x cells, with rucaparib 10 µM, 100% = cells with rucaparib alone): 39.7% (active) | viability ([17]; at 5 µM, OCI-C5x cells, without rucaparib): 62.2% (active) | viability ([17]; at 5 µM, OCI-P5x cells, with rucaparib 20 µM, 100% = cells with rucaparib alone): 76.9% (active) | viability ([17]; at 5 µM, OCI-P5x cells, without rucaparib): 66.3% (active) | z-score [18]: 1.06 (inactive)

CN(C)[C@@H](CCOc1cccc2ccccc12)c1ccccc1
nuclear beta-catenin stimulation ([1]; at 10 µM): 0.1% (inactive) | nuclear beta-catenin stimulation ([1]; stimulation, at 2 µM): -0.4% | insulin secretion stimulation [2]: 9.9% (inactive) | viability decrease [3]: 89.7% (active) | tube area decrease [4]: 20.5% (inactive) | GLP1 secretion stimulation [5]: 6% (inactive) | inhibition of viability [6]: 91.5% (active) | viability decrease (inhibition) [7]: 103% (active) | viability decrease (inhibition) [8]: 67% (active) | AC50 [9]: 20.9 µM (active) | AC50 [10]: 23.5 µM (active)

CCCCCCCCCCCCCCCC(=O)O
nuclear beta-catenin stimulation ([1]; at 10 µM): 0.3% (inactive) | nuclear beta-catenin stimulation ([1]; stimulation, at 2 µM): 1.7% | insulin secretion stimulation [2]: 2.3% (inactive) | viability decrease [3]: 2.25% (inactive) | tube area decrease [4]: -25.4% (inactive) | GLP1 secretion stimulation [5]: 0.3% (inactive) | inhibition of viability [6]: -38.8% (inactive) | viability decrease (inhibition) [7]: 32.7% (inactive) | viability decrease (inhibition) [8]: 8.5% (inactive) | fold change [15, 19]: 1.03 (inactive) | fold change [15, 20]: 1.12 | cell count [15, 21]: 5900 | cell count [15, 22]: 5710
